# Experimental data published in the supplement of paper PMC6555819.
# Experiments:
# Test in all cases: PBM binding z-score (relative to random genomic background probes); higher = stronger binding; sequences stand for … in GC…GCGATTGACAGCGTAGAATGAAGG
# [1] = tested on: FXR:RXRa (NR concentration 270 nM, RXRa partner concentration 90 nM)
# How it was run: (§1)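 Each nuclear receptor dimer, without ligand, was incubated for 1 h on custom Agilent 4×180K protein-binding microarrays. Binding was detected with antibodies against each partner (one per run), and scanned fluorescence was regression-normalized. The binding z-scores are referenced to random human genomic background probes.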
# [2] = tested on: LXRa:RXRa (NR concentration 270 nM, RXRa partner concentration 90 nM)
# How it was run: as §1
# [3] = tested on: LXRa homodimer (NR concentration 270 nM)
# How it was run: as §1
# [4] = tested on: LXRb:RXRa (NR concentration 270 nM, RXRa partner concentration 90 nM)
# How it was run: as §1
# [5] = tested on: LXRb homodimer (NR concentration 270 nM)
# How it was run: as §1
# [6] = tested on: PPARa:RXRa (NR concentration 270 nM, RXRa partner concentration 90 nM)
# How it was run: as §1
# [7] = tested on: PPARg:RXRa (NR concentration 180 nM, RXRa partner concentration 90 nM)
# How it was run: as §1
# [8] = tested on: PPARg:RXRa 270nM:90nM, anti-RXR (NR concentration 270 nM, RXRa partner concentration 90 nM)
# How it was run: as §1
# [9] = tested on: PPARg:RXRa 30nM:10nM, anti-RXR (NR concentration 30 nM, RXRa partner concentration 10 nM)
# How it was run: as §1
# [10] = tested on: PPARg:RXRa 90nM:30nM, anti-RXR (NR concentration 90 nM, RXRa partner concentration 30 nM)
# How it was run: as §1
# [11] = tested on: PPARg:RXRa DBDmut IVT, anti-RXR (DBD mutation: RXRa K156A/R161A, NR concentration 270 nM, RXRa partner concentration 90 nM)
# How it was run: as §1
# [12] = tested on: PPARg:RXRa IVT, anti-PPARg (NR concentration 270 nM, RXRa partner concentration 90 nM)
# How it was run: as §1
# [13] = tested on: PPARg DBDmut:RXRa IVT, anti-PPARg (DBD mutation: PPARg1 K132A/R137A, NR concentration 270 nM, RXRa partner concentration 90 nM)
# How it was run: as §1
# [14] = tested on: PPARg DBDmut IVT, anti-PPARg (DBD mutation: PPARg1 K132A/R137A, NR concentration 270 nM)
# How it was run: as §1
# [15] = tested on: PPARg homodimer (NR concentration 180 nM)
# How it was run: as §1
# [16] = tested on: PXR:RXRa (NR concentration 270 nM, RXRa partner concentration 90 nM)
# How it was run: as §1
# [17] = tested on: PXR homodimer (NR concentration 270 nM)
# How it was run: as §1
# [18] = tested on: RARa:RXR (NR concentration 270 nM, RXRa partner concentration 90 nM)
# How it was run: as §1
# [19] = tested on: RARa homodimer (NR concentration 270 nM)
# How it was run: as §1
# [20] = tested on: RARb:RXRa (NR concentration 270 nM, RXRa partner concentration 90 nM)
# How it was run: as §1
Sequence,PBM binding z-score [1],PBM binding z-score [2],PBM binding z-score [3],PBM binding z-score [4],PBM binding z-score [5],PBM binding z-score [6],PBM binding z-score [7],PBM binding z-score [8],PBM binding z-score [9],PBM binding z-score [10],PBM binding z-score [11],PBM binding z-score [12],PBM binding z-score [13],PBM binding z-score [14],PBM binding z-score [15],PBM binding z-score [16],PBM binding z-score [17],PBM binding z-score [18],PBM binding z-score [19],PBM binding z-score [20]
ATCTCTAGGTAACCAAGTTTAGTGAATGCCGAAC,0.39,0.24,0.318,0.275,0.481,0.803,0.412,0.529,0.254,0.616,3.62,2.79,0.887,1.75,0.787,0.564,0.333,0.55,1.08,0.627
TCTCGGAGGACACGAAAGTCAGAGCTTTCCAGAG,0.434,-0.603,-0.708,-0.456,-1.24,0.0493,-0.000671,0.487,2.23,1.24,1.13,0.191,-0.706,-0.594,-0.882,-0.408,-0.694,-0.237,-0.903,1.28
ATATGTAGGTTACATCCGGGGCATTCAGGCTATG,0.427,2.23,0.412,1.16,1.07,3.19,5.17,4.28,1.77,3.18,7.46,7.35,2.05,1.15,0.96,1.14,0.659,0.992,0.476,1.26
TGTCAAAGTGCAAAGGTAACGTAAGTATCCACAC,1.4,1.63,-0.525,1.5,-0.151,3.32,5.23,5.16,2.4,4.4,0.00516,2.98,0.574,0.92,1.09,1.76,0.397,2.57,0.0756,2.38
ATATGTAGGTTACATCCGGGTTATTCAGGCTATG,0.937,3.18,0.529,1.71,0.53,3.59,5.15,4.27,2,3.64,7.44,7.16,4.04,2.37,3.3,1.2,0.531,1.57,0.67,1.35
CGTACTAGGTCATCCAGGACAGTGAATACATTGA,4.17,2.58,0.958,2.46,0.292,4.53,6.87,5.33,3.15,5.25,7.23,7.74,1.93,1.33,2.23,1.87,0.94,2.45,0.55,3.8
ATCGCTAGGTAAAGTTCAGTGAAAGATCGATAGA,0.349,1.22,0.609,0.692,-0.361,1.81,1.85,3.26,1.49,2.75,-0.192,0.414,-0.0288,-0.241,0.606,1.42,1.26,0.812,-0.216,2.37
GCAGACAGGTGAAACGCAGGTAACCCAGGGTGGC,-0.174,-0.00229,-0.737,-0.377,-1.23,0.855,0.586,-0.135,-0.728,-0.633,0.158,0.862,-0.147,-0.879,-0.777,-0.365,-0.8,0.305,-1.34,0.601
TGAATGAGGTTATAAGATCAGAGAACGTTGCAAA,1.28,1.23,-0.332,0.897,-0.296,2.62,1.45,1.83,1.04,1.35,0.837,1.71,0.635,0.498,0.196,0.687,-0.71,1.18,-0.143,0.975
AGAATGAGCTTAAGATCAGGGAAACAGAATACAT,-0.576,-0.745,-0.372,-0.637,-0.597,-0.434,0.541,-0.0832,0.137,0.036,-0.826,-0.493,0.133,0.568,-0.142,-0.393,-0.0876,0.0208,-0.0937,-0.502
AGAATTAGGTTAAGATCAGGGAAACAGAATACAT,0.832,0.821,0.412,0.748,0.359,2.94,3.33,2.93,1.28,2.24,6.07,5.8,2.12,1.83,1.72,0.514,0.846,0.922,1.26,1.03
CCGACTAGGGCAAGGTTACCATAACGCACAGCCA,0.299,0.666,-0.117,0.701,-1.03,1.93,3.55,3.99,1.61,3.28,4.54,4.32,-0.62,-0.559,1.27,0.169,-0.069,0.801,0.218,1.91
GGAACGAGGGCAAGTTGGTAGCAGAGTTTGATGG,0.88,0.565,-0.29,0.202,-0.428,1.58,0.752,0.875,-0.334,0.0314,3.6,2.34,-0.479,-0.423,0.722,0.696,0.853,0.662,-0.182,2.79
